In PubChem BioAssay (NCATS):
Where “and” joins values, the source holds several entries; their conditions need not be identical. Equal entries are not always repeated. Records with an inconclusive call do not appear. Some structures have more than one record in an assay (separate samples or runs), and their calls can disagree. Calls of active or inactive are those of the source. Unless noted, calls follow the shape of the dose curve; as a rule, active = well fitted curve in the direction sought with a large enough effect; inconclusive = small, poorly fitted or top-dose-only effect, or another doubt; inactive = no such curve, though single readings can be large; an effect the other way counts as inactive or inconclusive.

Key:
[1] = Cell Viability - BJ (AID 421; calls by dose curve;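 also: potency is read from the fitted curve at half-maximal effect; cells exposed to compound for 40 hours at 37 °C before readout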); details: BJ fibroblast viability, qHTS
In short: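 Normal human BJ foreskin fibroblasts, 1500/well in complete medium, treated 40 hr at 37 °C. Cellular ATP by CellTiter-Glo luminescence; normalized to DMSO and 100 uM tamoxifen, AC50 from Hill fit.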

[2] = Cell Viability - Jurkat (AID 426;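 active = dose-dependent loss of cell ATP signal giving a full or clear fitted curve, ranked by lower potency value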; also: potency is read from the fitted curve at half-maximal effect); details: qHTS
In short: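 Seed 5000 Jurkat E6-1 cells/well; add compound; incubate 40 hr at 37 °C; add CellTiter-Glo; wait 20 min at room temperature; read luminescence. Fit concentration-response with Hill equation for AC50.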

[3] = Cell Viability - Hek293 (AID 427;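 active = compounds whose dose-response curve shows a full or clear partial loss of cell viability, called from curve shape rather than a numeric limit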;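 also: potency is read from the fitted curve at half-maximal effect; cells exposed to compound for 40 hours at 37 °C before reading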); details: qHTS
In short: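 HEK293 cells in complete medium were exposed to compound for 40 hr at 37 °C, then cellular ATP was read by CellTiter-Glo luminescence. Data were normalized to DMSO (basal) and 100 uM tamoxifen (100% inhibition), and AC50 came from Hill fits.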

[4] = Cell Viability - HepG2 (AID 433; calls by dose curve;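 also: potency is read from the fitted curve at half-maximal effect; potency for ATP loss meaning cytotoxicity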); details: qHTS
In short: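 Read-out is luciferase-based quantitation of cellular ATP as a measure of viable HepG2 cells after 40 h treatment at 37 °C. Signal decrease is scaled between DMSO-only and 100 uM tamoxifen controls, with AC50 fitted by the Hill equation.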

[5] = Cell Viability - MRC5 (AID 434; calls by dose curve;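 also: potency is read from the fitted curve at half-maximal effect; potency reflects cytotoxicity seen as loss of intracellular ATP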); details: MRC5 lung fibroblast viability, qHTS
In short: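 MRC5 normal human lung fibroblasts (1500/well) were treated with compounds for 40 hr at 37 °C in complete medium, and viable cells were measured as intracellular ATP by CellTiter-Glo luminescence. AC50 came from Hill fits, normalized to DMSO and 100 uM tamoxifen.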

[6] = Cell Viability - SK-N-SH (AID 435; calls by dose curve;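 also: potency is read from the fitted curve at half-maximal effect; compound exposure lasted 40 h at 37 °C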); details: SK-N-SH neuroblastoma cell viability qHTS
In short: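 Luminescent ATP signal served as the viability read-out after 40 hours of compound treatment of human neuroblastoma SK-N-SH cells. Concentration-response data, scaled between DMSO and 100 uM tamoxifen, gave AC50 values by standard Hill modeling.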

[7] = Stat Signaling Pathway (AID 446; active = well fitted curve in either direction with a large enough effect, not every such curve was filed as active;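 also: ME-180 cervical cancer cells given 40 pM IL-6 alongside compound; SIE-controlled beta-lactamase reporter measured as 460/530 nm FRET emission ratio; % is scaled to controls: 0 for no effect and ±100 for the full control effect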); details: ME-180 SIE beta-lactamase reporter, IL-6 stimulated, 5 h; at 17.2 µM (top of the series) unless noted
In short: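 ME-180 cells carrying a SIE-driven beta-lactamase reporter are stimulated with 40 pM IL-6 for 5 h at 37C in the presence of compound. The 460/530 nm FRET substrate ratio is read after 2.5 h at RT. Data are normalised to 300 pM IL-6 and to 125 nM JAK inhibitor controls.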

[8] = target: Glucocorticoid receptor (Homo sapiens) (UniProt P04150); test: GR-EFC Redistribution (AID 451; calls by dose curve; also: potency is read from the fitted curve at half-maximal effect); details: CHO-K1 GR-EFC translocation, beta-gal luminescence, 2 h
Glucocorticoid receptor (Homo sapiens), sequence (P04150 whole entry, looked up, the tested form may be a part): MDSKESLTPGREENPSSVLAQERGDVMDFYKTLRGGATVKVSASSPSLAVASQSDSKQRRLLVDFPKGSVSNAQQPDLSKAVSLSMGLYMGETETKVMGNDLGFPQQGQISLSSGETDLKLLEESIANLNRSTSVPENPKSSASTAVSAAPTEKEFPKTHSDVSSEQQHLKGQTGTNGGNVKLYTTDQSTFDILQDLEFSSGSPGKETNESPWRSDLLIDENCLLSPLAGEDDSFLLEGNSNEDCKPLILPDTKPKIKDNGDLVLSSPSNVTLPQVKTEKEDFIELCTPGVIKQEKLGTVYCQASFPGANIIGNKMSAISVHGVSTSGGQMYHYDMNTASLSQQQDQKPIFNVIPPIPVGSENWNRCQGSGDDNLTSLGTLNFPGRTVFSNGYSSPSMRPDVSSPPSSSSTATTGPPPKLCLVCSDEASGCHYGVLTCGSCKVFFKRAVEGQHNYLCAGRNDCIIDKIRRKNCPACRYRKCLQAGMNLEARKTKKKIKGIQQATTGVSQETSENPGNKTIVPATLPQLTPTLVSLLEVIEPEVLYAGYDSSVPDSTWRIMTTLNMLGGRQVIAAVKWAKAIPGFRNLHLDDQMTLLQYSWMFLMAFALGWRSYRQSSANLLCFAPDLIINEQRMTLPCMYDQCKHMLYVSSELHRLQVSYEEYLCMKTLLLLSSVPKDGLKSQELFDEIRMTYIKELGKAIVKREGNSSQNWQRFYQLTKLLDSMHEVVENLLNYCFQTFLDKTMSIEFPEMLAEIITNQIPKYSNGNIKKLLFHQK
In short: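 CHO-K1 cells stably expressing nuclear-localized β-gal enzyme acceptor and GR fused C-terminally to the enzyme donor fragment; ligand-driven nuclear translocation restores β-gal by complementation. Compounds titrated up to 46 uM final, 2 h at 37 °C; luminescence read.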

[9] = target: Mitogen-activated protein kinase 10 (Mus musculus) (UniProt Q61831); test: JNK3 AlphaScreen Assay (AID 530; active = well fitted curve in either direction with a large enough effect, not every such curve was filed as active;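 also: kinase came from lysate of stimulated human HepG2 cells; signal reports phosphorylation of biotinylated GST-cJun 1-79 at Ser73 with 10 µM ATP; % is scaled to controls: 0 for no effect and ±100 for the full control effect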)
In short: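 JNK3 came from HepG2 lysates pre-activated with IL-1beta and TNF-alpha and phosphorylated biotinylated GST-cJun (1-79) at 10 uM ATP, pH 7.6, room temperature. Compounds were titrated. AlphaScreen signal used anti-phospho-cJun (Ser73) antibody.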

[10] = Cell Viability - N2a (AID 540); details: N2a mouse neuroblastoma cell viability; activity change, negative = cytotoxicity: at 92.2 µM (top of the series); also: nearly all actives have a fitted effect of over 45% in size; also: potency is read from the fitted curve at half-maximal effect;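 as to activity change, negative = cytotoxicity: plate controls were DMSO alone for no effect and tamoxifen control for full effect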
In short: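 First, 1500 N2a cells per well incubate 5 hr at 37 °C; next, compounds are added and incubated 40 hr at 37 °C; finally CellTiter-Glo is added and luminescence read after 20 min, with AC50 derived by Hill modeling.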

[11] = Cell Viability - HUV-EC-C (AID 542); also: % is scaled to controls: 0 for no effect and ±100 for the full control effect; nearly all actives have a fitted effect of over 35% in size
In short: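 Decrease in cellular ATP, quantified by luciferase luminescence, reflects toxicity in normal human vascular endothelial HUV-EC-C cells given compound for 40 hr in complete culture medium. Values are AC50s from concentration-response curves.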

[12] = Cell Viability - H-4-II-E (AID 543); also: nearly all actives have a fitted effect of over 35% in size; also: potency is read from the fitted curve at half-maximal effect
In short: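 Here, cytotoxicity is measured in the rat hepatoma line H-4-II-E as loss of intracellular ATP after 40 hr compound treatment, detected by luciferase luminescence.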

[13] = Cell Viability - SH-SY5Y (AID 544); details: SH-SY5Y neuroblastoma cell viability;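 also: 0% = DMSO alone and -100% = 100 µM tamoxifen; nearly all actives have a fitted effect of over 55% in size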
In short: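 Cytotoxicity is scored as a concentration-dependent fall in intracellular ATP in human SH-SY5Y cells treated 40 hr in complete culture medium. Potency is expressed as AC50 from a Hill equation fit.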

[14] = Cell Viability - Renal Proximal Tubule (AID 545); also: nearly all actives have a fitted effect of over 40% in size; also: potency is read from the fitted curve at half-maximal effect;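 as to activity change, negative = cytotoxicity: 0% = DMSO only and -100% = 100 µM tamoxifen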
In short: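 Luminescent ATP signal (CellTiter-Glo) served as the viability read-out after 40 hr compound exposure of freshly isolated rat proximal tubule cells at 37 °C. Concentration-dependent ATP loss was fitted with the Hill equation to give AC50.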

[15] = Cell Viability - Mesenchymal (AID 546);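 also: cells exposed to compound for 40 hours before reading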; also: potency is read from the fitted curve at half-maximal effect;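 as to activity change, negative = cytotoxicity: 0% = DMSO only and -100% = 100 µM tamoxifen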
In short: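 Normal human renal glomerulus-derived kidney mesenchymal cells, 1000 per well in complete medium, were treated with compounds for 40 hr at 37 °C. Viability was read as intracellular ATP by CellTiter-Glo luminescence; AC50 values came from Hill-equation fits of qHTS concentration-response data.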

[16] = target: 3',5'-cyclic-AMP phosphodiesterase 4B (Homo sapiens) (UniProt Q07343); test: qHTS Assay for Inhibitors of PDE-IV (AID 607; active = well fitted activation curve with a large enough effect in the main read-out, with a control signal flat, not every such curve was filed as active; also: % of control where 0% means no effect)
3',5'-cyclic-AMP phosphodiesterase 4B (Homo sapiens), sequence (Q07343 whole entry, looked up): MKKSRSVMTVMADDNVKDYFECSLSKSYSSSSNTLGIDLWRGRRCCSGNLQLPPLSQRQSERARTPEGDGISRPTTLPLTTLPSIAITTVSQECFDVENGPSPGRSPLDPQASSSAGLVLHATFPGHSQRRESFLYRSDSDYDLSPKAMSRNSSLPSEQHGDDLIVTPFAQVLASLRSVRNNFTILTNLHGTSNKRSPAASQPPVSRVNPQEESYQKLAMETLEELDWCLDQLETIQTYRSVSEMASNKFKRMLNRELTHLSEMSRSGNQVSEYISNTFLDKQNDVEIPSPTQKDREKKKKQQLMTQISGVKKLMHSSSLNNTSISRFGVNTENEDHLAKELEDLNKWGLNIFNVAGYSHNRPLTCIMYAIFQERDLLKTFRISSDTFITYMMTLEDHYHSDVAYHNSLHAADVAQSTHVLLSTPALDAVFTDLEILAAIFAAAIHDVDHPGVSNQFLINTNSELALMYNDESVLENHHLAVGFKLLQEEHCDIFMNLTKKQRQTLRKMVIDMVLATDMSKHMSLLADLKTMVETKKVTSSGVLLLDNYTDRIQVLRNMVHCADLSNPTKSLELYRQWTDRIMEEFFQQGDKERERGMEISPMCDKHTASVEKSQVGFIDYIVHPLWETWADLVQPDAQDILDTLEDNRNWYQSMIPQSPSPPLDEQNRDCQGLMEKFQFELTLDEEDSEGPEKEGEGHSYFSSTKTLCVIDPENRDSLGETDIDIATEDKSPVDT
In short: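 HEK293 ACTOne cells with CNG channel (1000/well), endogenous PDE4; membrane potential dye, compounds up to 22.9 uM final. Fluorescence Ex 535/Em 590; RO 20-1724 (100 uM final) as reference.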

[17] = Cellular Toxicity (caspase-3) HepG2 (AID 654);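 also: cells exposed to compound for 16 hours before reading; 0% = DMSO alone and 100% = caspase signal from 100 µM tamoxifen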
In short: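 qHTS, HepG2, 1500 cells/well, complete medium; cpd 16 h 37 °C; Caspase-Glo 3/7, 20 min RT; lum. Norm: DMSO vs 100 uM tamoxifen; AC50 Hill fit.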

[18] = Cellular Toxicity (caspase-3) Jurkat (AID 655);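 also: cells exposed to compound for 16 h at 37 °C before reading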
In short: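 5000 Jurkat cells/well; compound 16 hr, 37 °C; Caspase-Glo 3/7 added, 20 min RT; luminescence read. Norm: DMSO = 0%, tamoxifen 100 uM = 100%. AC50, Hill model.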

[19] = target: Cytochrome P450 1A2 (Homo sapiens) (UniProt P05177); test: p450-cyp1a2 (AID 410; calls by dose curve; also: potency is read from the fitted curve at half-maximal effect)
Cytochrome P450 1A2 (Homo sapiens), sequence (P05177 whole entry, looked up): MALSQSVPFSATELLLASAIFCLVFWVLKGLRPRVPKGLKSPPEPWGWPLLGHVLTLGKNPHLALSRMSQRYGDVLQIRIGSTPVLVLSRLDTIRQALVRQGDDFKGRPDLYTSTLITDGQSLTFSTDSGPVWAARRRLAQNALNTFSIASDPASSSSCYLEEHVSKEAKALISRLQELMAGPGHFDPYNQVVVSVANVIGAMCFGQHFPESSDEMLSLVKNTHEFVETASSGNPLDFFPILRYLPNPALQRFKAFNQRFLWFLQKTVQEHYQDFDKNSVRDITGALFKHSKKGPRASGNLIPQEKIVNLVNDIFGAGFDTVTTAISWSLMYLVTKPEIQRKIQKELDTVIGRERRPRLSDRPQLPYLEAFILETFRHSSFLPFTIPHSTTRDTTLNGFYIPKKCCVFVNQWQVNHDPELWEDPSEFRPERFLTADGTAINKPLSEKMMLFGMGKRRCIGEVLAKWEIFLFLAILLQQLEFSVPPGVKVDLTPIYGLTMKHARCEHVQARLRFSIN
In short: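 Inhibition was calculated relative to 57 uM furafylline (full inhibition). The reaction used human CYP1A2 at 20nM with Luciferin-ME at its Km, 100uM, driven by an NADPH-regenerating system for 60 min at room temperature.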

[20] = viability change, negative = cytotoxic: at 92.2 µM (top of the series)

Cc1cc(NS(=O)(=O)c2ccc(N)cc2)no1
inactive: Potency [1] > 92 µM | Potency [2] > 92 µM | Potency [3] > 92 µM | Potency [4] > 92 µM | Potency [5] > 92 µM | Potency [6] > 92 µM | activity, negative = inhibition [7] 2% and 5.36% | Potency [8] > 20.6 µM | Potency [9] | Potency [10] | Potency [11] | Potency [12] | Potency [13, 20] | Potency [14] | Potency [15] | outcome [16] | Potency [17] | outcome [18]

CC1=CC(=O)c2ccccc2C1=O
inactive: Potency [8] > 20.6 µM | Potency [9] | outcome [16]
active: Potency [19] 0.158 µM

C[C@]12C=CC(=O)C=C1CC[C@@H]1[C@@H]2C(=O)C[C@@]2(C)[C@H]1CC[C@]2(O)C(=O)CO
inactive: Potency [1] > 92 µM | Potency [2] > 92 µM | Potency [3] > 92 µM | Potency [4] > 92 µM | Potency [5] > 92 µM | Potency [6] > 92 µM | Potency [9] | Potency [10] | Potency [11] | Potency [12] | Potency [13, 20] | Potency [14] | Potency [15] | Potency [17] | outcome [18]

CCC(=O)O[C@]1(C(=O)CCl)[C@@H](C)C[C@H]2[C@@H]3CCC4=CC(=O)C=C[C@]4(C)[C@@]3(F)[C@@H](O)C[C@@]21C
inactive: activity, negative = inhibition [7] -5.77%

Clc1ccccc1CN1CCc2sccc2C1
inactive: activity, negative = inhibition [7] 1.54% and 0.607% | Potency [9]

Nc1[nH]c(=O)ncc1F
inactive: activity, negative = inhibition [7] -4.22% | Potency [8] > 20.6 µM | Potency [9] | outcome [16]

Cc1ccnc2c1NC(=O)c1cccnc1N2C1CC1
inactive: Potency [1] > 92 µM | Potency [2] > 92 µM | Potency [3] > 92 µM | Potency [4] > 92 µM | Potency [5] > 92 µM | Potency [6] > 92 µM | Potency [9] | Potency [10] | Potency [11] | Potency [12] | Potency [13, 20] | Potency [14] | Potency [15] | Potency [17] | outcome [18]

CCN(CC)CC#CCOC(=O)C(O)(c1ccccc1)C1CCCCC1 (stereo unspecified)
inactive: activity, negative = inhibition [7] 0.633%

CNNCc1ccc(C(=O)NC(C)C)cc1
active: Potency [19] 1.58 µM
inactive: Potency [8] > 20.6 µM | Potency [9] | outcome [16]

CC(=O)[C@H]1CC[C@H]2[C@@H]3CCC4=CC(=O)CC[C@]4(C)[C@H]3CC[C@]12C
inactive: Potency [1] > 92 µM | Potency [4] > 92 µM | Potency [5] > 92 µM | Potency [6] > 92 µM | activity, negative = inhibition [7] 2.68% | Potency [9] | Potency [11] | viability change, negative = cytotoxic ([13]; at 92.2 µM (top of the series)) -22.5% | Potency [15] | Potency [17] | outcome [18]
active: Potency [3] 48.5 µM | activity change, negative = cytotoxicity [10] -96.5% and -82.2% | Potency [12] 39.8 µM | viability change, negative = cytotoxic [13, 20] -101%

CC[C@H](C)C(=O)O[C@H]1C[C@@H](C)C=C2C=C[C@H](C)[C@H](CC[C@@H]3C[C@@H](O)CC(=O)O3)[C@H]21
active: Potency [10] 2 µM | Potency [12] 7.94 µM | Potency [14] 2 µM | Potency [15] 7.94 µM
inactive: Potency [1] > 92 µM | Potency [3] > 92 µM | Potency [5] > 92 µM | activity, negative = inhibition [7] -3.85% | Potency [9] | Potency [11] | outcome [18]

N=C(N)c1ccc(OCCCCCOc2ccc(C(=N)N)cc2)cc1
inactive: Potency [4] > 92 µM | Potency [5] > 92 µM | Potency [6] > 92 µM | activity, negative = inhibition [7] 15.4% | Potency [8] > 20.6 µM | Potency [9] | Potency [13, 20] | outcome [16] | Potency [17] | outcome [18]
active: Potency [10] 15.8 µM
